Screening data as filed in PubChem.
Pol beta inh – DNA polymerase beta (human) inhibition. P06746. Pol beta primer extension/strand displacement, fluorescence kinetic. Potency, µM (top dose mostly 114 µM), for the others: at the top dose activity change, negative = inhibition, actives largely listed as inhibitors. 1.3% of 340,000 active. AID 485314; note: % is set by controls: 0 for no effect and ±100 for the full control effect
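10 nM enzyme + cpd, 15 min RT; start with substrate 50 nM final; read 0 min and after 10 min RT. Corrected, normalized data; 4-parameter Hill curve fit.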
Pol iota inh – inhibitors of human DNA polymerase iota | 1% of 390,000 active | Q9UNA4 | Potency, µM (titrated, usually from 115 µM), without a hit: top-dose activity, negative = inhibition, hits mostly inhibitors | Pol iota fluorescent replication assay, 10 min
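Pol iota at 10 nM preincubated 15 min with compounds at room temperature; reaction started with fluorescent substrate, 50 nM final. Fluorescence read kinetically at 0 and 10 min; buffer-only wells as negative control.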
PGK inhibitor – T. brucei PGK inhibition | 0.043% of 380,000 active | Potency, µM (titrated, usually from 57.5 µM), for inactives: top-dose activity change, negative = inhibition, actives largely listed as inhibitors | AID 602233 | PGK/GAPDH coupled, Kinase-Glo luminescence, 60 min | P07378; note: % is set by controls: 0 for no effect and ±100 for the full control effect; nearly all actives have a fitted effect of over 60% in size
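Luminescent ATP detection (Kinase-Glo Plus) follows a 60-minute room-temperature incubation, with wells lacking PGK as controls. Buffer: 100 mM TEA (pH 7.6), 5 mM MgCl2, 0.01% Tween-20. Coupling enzyme GAPDH (100 nM final) supplies unstable 1,3-BPG in-well.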
POLK inh – DNA polymerase kappa (human) inhibition; purified Pol kappa, fluorescent DNA synthesis assay, 10 min; Potency, µM (doses to about 107 µM), inactives show top-dose activity, negative = inhibition, hits mostly inhibitors; 0.53% of 400,000 active; AID 588579; note: % is set by controls: 0 for no effect and ±100 for the full control effect
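Pol kappa 10 nM + cpd, 15 min RT; start w/ substrate 50 nM final; fluorescence kinetic read, 0 and 10 min. Neg ctrl: buffer, no enzyme.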
FEN1 inhibitor – blocks human flap endonuclease 1 | Recombinant FEN1 flap cleavage, fluorescence, 15 min | Potency, µM (top dose mostly 114 µM), for the others: top-dose activity change, negative = inhibition, actives largely listed as inhibitors | 0.35% of 390,000 active | P39748; note: % is set by controls: 0 for no effect and ±100 for the full control effect; nearly all actives have a fitted effect of over 65% in size
Target sequence (P39748 whole entry, looked up): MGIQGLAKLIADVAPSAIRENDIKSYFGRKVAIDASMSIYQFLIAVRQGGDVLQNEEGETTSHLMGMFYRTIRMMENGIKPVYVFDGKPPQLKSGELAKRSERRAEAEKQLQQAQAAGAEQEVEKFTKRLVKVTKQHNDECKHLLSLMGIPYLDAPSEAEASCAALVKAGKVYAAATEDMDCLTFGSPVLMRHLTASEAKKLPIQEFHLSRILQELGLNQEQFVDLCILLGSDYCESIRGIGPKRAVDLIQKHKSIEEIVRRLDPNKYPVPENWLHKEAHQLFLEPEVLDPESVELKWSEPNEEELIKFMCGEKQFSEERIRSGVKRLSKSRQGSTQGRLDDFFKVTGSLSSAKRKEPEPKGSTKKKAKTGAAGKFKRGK
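With each library titrated from low to high concentration, compounds met 10 nM FEN1 for 15 min at room temperature before 50 nM substrate was added; readings at 0 and 15 min fed four-parameter Hill curve fits.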
Pol eta inh – inhibitors of human DNA polymerase eta; Q9Y253; recombinant Pol eta, fluorescent DNA replication assay; Potency, µM (highest dose often 114 µM), inactives show top-dose activity change, negative = inhibition, actives largely listed as inhibitors; 1.2% of 390,000 active; AID 588591; note: % is set by controls: 0 for no effect and ±100 for the full control effect
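Pol eta at 10 nM preincubated with compounds 15 min at room temperature; reaction started with fluorescent substrate (50 nM final) and read kinetically at 0 and 10 min.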
* = called active by the depositor; i = inactive; ? = inconclusive; . = no result shown; ! = a repeat was not active; [ ] = remark or other dose. This is a sample that favours compounds with a hit; in the whole collection about 2.4% have one here. Calls come from the whole dose curve; as a rule, active = well fitted curve in the direction sought with a large enough effect; inconclusive = small, poorly fitted or top-dose-only effect, or another doubt; inactive = no such curve, though single readings can be large; an effect the other way counts as inactive or inconclusive. Potency is the fitted concentration of half-maximal effect.

SMILES	Pol beta inh	Pol iota inh	PGK inhibitor	POLK inh	FEN1 inhibitor	Pol eta inh
N=C1Sc2ccccc2C2=NCCCN12	2%[57.1 µM]	7%[58.9 µM]	.	.	.	-4%[57.1 µM]
CNc1nc(-c2ccccc2)c(-c2ccccc2)s1	.	-6%	.	2%	8%	.
O=C(Oc1coc(CSc2nnc(NC(=O)c3cccs3)s2)cc1=O)c1ccccc1	13µM*	?	i	?	1%	?
Nc1nccnc1C(=O)OCC(=O)NCCc1ccc(S(N)(=O)=O)cc1	.	22µM*	-3%	-21%	-3%	?
Cc1cccnc1NC(=O)CCc1nnc2ccc(NCc3ccco3)nn12	?	?	-3%	-28%	8%	45µM*
Cn1c(SCC(=O)N2CCOCC2)ncc(C(=O)Nc2ccccc2)c1=O	-2%	-3%	-4%	-1%[60.1 µM]	1%	-14%
COc1cc(/C=N/NC(=O)Cc2nnc(NC(=O)c3ccccc3)s2)ccc1O	?	45%	i	-3%	-12%	-19%
O=C1CSC(=S)N1N1C(=O)c2cccc([N+](=O)[O-])c2C1=O	3.2µM*	.	.	.	.	.
O=C1S/C(=C\c2ccc(O)c([N+](=O)[O-])c2)C(=O)N1Cc1cccc([N+](=O)[O-])c1	32µM*	?	-11%	?	?	?
COc1cc(C(=O)Nc2nnc(-c3sccc3C)s2)cc(OC)c1OC	0%	-9%	-12%	-7%	13%	13µM*
CC1(C)CC(=O)C(C(C2=C(O)CC(C)(C)CC2=O)c2ccc(O)c([N+](=O)[O-])c2)=C(O)C1	-1%	?	-2%	-8%	79µM*	?
O=C(N[C@@H](Cc1ccccc1)C(=O)O)c1ccc(C(F)(F)F)cc1	-23%	20%	i	-24%	-4%	-3%
Cc1cc(C)n2c(Nc3ccccc3)c(-c3ccc(C)o3)nc2n1	.	17%	.	-2%	-8%	.
Cc1cc[n+](CCC2CCCCC2)cc1	.	-12%	.	5%	2%	.
NC(Cc1cc(I)c(Oc2ccc(O)c(I)c2)c(I)c1)C(=O)O (configuration not stated)	.	.	.	-6%[60.1 µM]	.	.
COc1cccc(CNC(=O)CN2C(=O)N(c3c(C)cccc3C)S(=O)(=O)c3ccccc32)c1OC	52%	10%	0%	-1%[60.1 µM]	-12%	-12%
O=c1cc(-c2ccccc2)c2c(O)cc(O)cc2o1	-17%	-7%	-2%	-16%	-7%	-11%
CCOC(=O)C1=C(O)/C(=C\c2ccc(CNS(=O)(=O)c3ccc(Br)cc3)o2)N=C1C	-24%	16µM*	-13%	50µM*	?	22µM*
C/C=C/COC(=O)c1[nH]c2c(c1C)C(=O)CC(c1ccc(N(C)C)cc1)C2 (configuration not stated)	-6%	67%	-17%	0%	-16%	-10%
CCC/C=C1/CCCOC(C(=O)NCC2CC2)(C(F)(F)F)C1 (configuration not stated)	.	6%	.	0%	-6%	.
COc1ccc(NC(=O)/C=C/c2cc(Br)ccc2OC)cc1	40%	-9%	-6%	-14%	-9%	-2%
Cc1c(C(=O)NCC2CCCO2)oc2ccc3c(c12)C(=O)CC(C)(C)O3 (configuration not stated)	22%	1%	0%	11%	-15%	-13%
O=C(O)c1cccc(NC(=S)NC(=O)c2ccc(-c3ccc(Cl)cc3)o2)c1	?	?	?	-31%	?	?
CCOc1ccc(C(=O)NCc2nnnn2-c2ccc(C)c(C)c2)cc1OCC	-16%	-8%	2%	-8%[60.1 µM]	19%	1%
COC(=O)CCCC1=CC2=CC(=O)C(C)(OC(=O)c3cccs3)C(=O)C2=CN1CCCOC(C)C (configuration not stated)	16%	25µM*	-3%	-4%	-21%	-17%
SMILES	Pol beta inh	Pol iota inh	PGK inhibitor	POLK inh	FEN1 inhibitor	Pol eta inh
COc1ccc(/C=C/C(=O)OCc2cc(=O)n3c(n2)sc2ccccc23)cc1	?	71%	-9%	-11%	2%	-2%
N/C(=N\N=C\c1ccc(Cl)cc1)N/N=C/c1ccc(Cl)cc1	.	.	.	3%[19.4 µM]	.	.
Cc1ccnc2ccc(I)cc12	.	46%	.	-1%	14%	.
CN1CC(O)C2=CC(=O)C(=O)C=C21 (configuration not stated)	.	.	.	0.32µM*	.	.
O=[N+]([O-])c1cc(-c2ccc(/C=N/n3cnnc3)o2)ccc1Cl	-1%	-24%	-3%	-27%	5%	-5%
CC12CN3CC(C)(CN(C1)C3c1ccc3ccccc3c1O)C2=O (configuration not stated)	12%	79µM*	3%	-6%	0%	-9%
Cc1ccc(/C=N\NC(=O)Cc2cccn2C)o1	7%	79µM*	8%	-19%	5%	-13%
Cc1cccc(C)c1NC(=O)Cn1c(=O)n(Cc2ccc(C(=O)NCc3ccco3)cc2)c(=O)c2sccc21	45µM*	45µM*	.	-21%	-6%	.
Cc1cccc(NC(=O)c2cnn(-c3ccccc3)c2-n2cccc2)c1C	0%	-32%	-2%	-16%	-24%	-13%
O=C(Cn1c(=O)n(-c2ccccc2)c(=O)c2ccc(C(=O)NCc3ccc4c(c3)OCO4)cc21)Nc1ccc(Br)cc1F	24%	3%	i	3%	-16%	3%
O=C(N/N=C/c1ccc([N+](=O)[O-])o1)c1cc(-c2ccncc2)nc2ccccc12	?	?	-6%	?	-7%	89µM*
O=C(COc1ccc(-n2cnnn2)cc1)Nc1cccc(Cl)c1Cl	50µM*	?	-5%	-32%	0%	-6%
O=c1cc(-c2ccccc2Cl)oc2c(NS(=O)(=O)c3cc(Cl)cc(Cl)c3O)ccc(O)c12	45µM*	40µM*	?	?	-36%	32µM*
COc1ccc(N=Cc2ccccc2O)cc1	.	-17%	-6%	-7%	12%	-7%
COc1ccccc1OCCSc1nc2ccccc2n1CCC(=O)O	-8%	18%	i	-1%	-3%	-5%
CCOC(=O)c1ccc(NC(=O)Nc2ccn(C)n2)cc1	30%	89µM*	-5%	-17%	-3%	-4%
O=[N+]([O-])c1cnc(Sc2ccncn2)s1	-1%	?	-7%	-4%	-2%	4%
